# Results as given in PubChem BioAssay (NCATS).
# Inconclusive results are not listed. A number with no mark means an inactive call. Activity calls are given as the source filed them. Calls follow the shape of the dose curve; as a rule, active = well fitted inhibition curve with a large enough effect; inconclusive = small, poorly fitted or top-dose-only effect; inactive = no such curve, though single readings can be large or run the other way.
# Assay: Primary fluorescence-based thiol-reactive (MSTI) qHTS assay for identification of artifact compounds. (AID 1845221); also: nearly all actives have a fitted effect of over 65% in size;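 as to activity change, negative = thiol reactive: thiol-reactive compounds lower the probe fluorescence signal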
# Conditions: MSTI thiol-reactivity probe, 1 h; series mostly up to 53.8 µM; activity change, negative = thiol reactive: at the top concentration
# Excerpt: PI: Alexander Tropsha Ph.D.
# UNC Eshelman School of Pharmacy
# University of North Carolina, Chapel Hill, North Carolina
# Hits from high-throughput screening (HTS) of chemical libraries are often false positives due to their interference with the assay detection technology. In response to this problem, we generated the largest publicly available library of chemical liabilities and developed a free webtool to predict HTS artifacts, both of which are described herein. More specifically, we generated, curated, and integrated HTS datasets for thiol reactivity, redox activity, and luciferase (firefly and nano) activity. Using these curated datasets, we developed and validated several Quantitative Structure-Interference Relationship (QSIR) models to predict nuisance behavior. […] These models were employed for virtual profiling of the National Center for Advancing Translational Science's (NCATS) in-house library, and 256 compounds for each assay were selected for the experimental validation of nuisance behavior. The BA for these external predictions ranged from 58 to 78% for compounds within the applicability domains of the models. […] The models developed in this study, along with aggregation models previously developed by our group (SCAM Detective) were implemented in "Liability Predictor," an online tool which may be used as part of chemical library design or for triaging HTS hits. Both the models and the curated datasets are publicly available at https://liability.mml.unc.edu/.
# SEQUENCE No. (e.g., 1, 2, 3, etc.); […] (e.g., Cells, Incubation, Reagent, etc.); VALUE; DESCRIPTION.
# 1; Reagent; 4 uL; […].
# 2; Compounds and control; 16 nL; Kalypsis pin tool (Wako USA) equipped with a 1536-well pin head.
# 4; Detection; Fluorescence, ViewLux microplate reader, 525 nm excitation, 598 nm emission.
# NOTES (numbers refer to Sequence numbers above)
# 1. Assays determining (E)-2-(4-mercaptostyryl)-1,3,3-trimethyl-3H-indol-1-ium (MSTI) reactivity were performed as previously described in the literature with modifications for the quick identification of compounds reacting with thiol. In brief, 4 uL of MSTI or positive control Acetyl-MSTI (final concentrations of 4 uM and 4 uM, respectively) in assay buffer (2% DMSO in 1X PBS pH 7.4) was dispensed into all wells of a 1536-well assay plate (solid-bottom black plate; Greiner Bio One, Monroe, NC).
# 2. A Wako Pin-tool (Wako Automation, Richmond, VA) was used to transfer 16 nL of compounds (consisting of 7-plates in qHTS format, final concentration range 18.3 nM to 114 uM) or control MLS001163887 (final concentration range 1.22 nM to 40 uM).
# 3. Plates were centrifuged (121xg, 15 seconds) and incubated for 1 hour at room temperature protected from light.
# 4. Samples were read for fluorescence (Ex/Em = 525(20)/598(25) nm) on a ViewLux CCD imager (PerkinElmer). Data were normalized to Acetyl-MSTI (0% activity) and MSTI (100% activity) and the resulting percent inhibition data were fitted to a 4-parameter Hill equation using NCATS in-house software.
# Potency is read from the fitted curve at half-maximal effect.
Structure (SMILES),"activity change, negative = thiol reactive",Potency
CCc1cncnc1N1CCN(Cc2nc3ccc(C(F)(F)F)cc3[nH]2)CC1,134%,–
CCOc1cc(C(=O)Nc2ccc(Cl)c(-c3nc4ccccc4[nH]3)c2)cc(OCC)c1OCC,159%,–
Cc1csc(NC(=O)c2sc3nc4c(c(C(F)(F)F)c3c2N)CCC4)n1,-0.968%,–
COc1ccc(CCN2CCN(CCCc3ccccc3)CC2)cc1OC,19.5%,–
CC(C)(N)C(=O)N[C@H](COCc1ccccc1)C(=O)N1CCC2(CC1)CN(S(C)(=O)=O)c1ccccc12,26.8%,–
O=C(NOC[C@H](O)CO)c1ccc(F)c(F)c1Nc1ccc(I)cc1F,147%,–
Cn1cc(-c2ccc3nnc(C(F)(F)c4ccc5ncccc5c4)n3n2)cn1,218%,–
N#CC[C@H](C1CCCC1)n1cc(-c2ncnc3[nH]ccc23)cn1,42.9%,–
S=C(NCc1ccc2c(c1)OCO2)N1CCN(c2ncnc3c2oc2ccccc23)CC1,369%,–
Cc1n[nH]c(C)c1Cc1sc2c(c1C(=O)N1C[C@H](O)CO1)c(=O)n(C)c(=O)n2CC(C)C,12%,–
COc1c(Cl)cc2c([nH]c3cnccc32)c1NC(=O)c1cccnc1C,102%,–
CN(C(=O)c1ccc(F)cc1C(F)(F)F)C1CCN(c2nnc(-c3ccnn3C)c3ccccc23)CC1,-20.8%,–
CN(C)c1ccc(C2Nc3ccc4ccccc4c3C3=C2C(=O)CC(C)(C)C3)cc1Br (stereo not given),-14.9%,–
C[C@@H]1CN(Cc2ccc(F)cc2)[C@@H](C)CN1C(=O)c1cc2c(C(=O)C(=O)N(C)C)cn(C)c2cc1Cl,17.6%,–
CC[C@@H](C)[C@H](NC(=O)[C@H](CC1CCCCC1)NC(=O)c1ccno1)C(=O)N1CCC2(CCc3ccccc32)CC1,-7.13%,–
C[C@H](NC(=O)Cc1cc(F)cc(F)c1)C(=O)N[C@@H]1C(=O)N(C)c2ccccc2-c2ccccc21,152%,–
Cc1ccnc(NS(=O)(=O)c2ccc(NC(=O)Nc3ccc(S(=O)(=O)Nc4nccc(C)n4)cc3)cc2)n1,21.4%,–
CCN(CC)CCCC(C)Nc1ccnc2cc(Cl)ccc12 (stereo not given),-0.305% [at 11.5 µM],–
CC1(C)Cc2c(-c3ccccc3)c(-c3ccc(Cl)cc3)c(CC(=O)O)n2C1,-0.509%,–
CCOc1ccn(-c2ccc(F)cc2)c(=O)c1C(=O)Nc1ccc(Oc2ccnc(N)c2Cl)c(F)c1,307%,–

Structure (SMILES),"activity change, negative = thiol reactive",Potency
OCCn1cc(-c2cnc3nnn(Cc4ccc5ncccc5c4)c3n2)cn1,19.4%,–
Cn1cnc2c(F)c(Nc3ccc(Br)cc3Cl)c(C(=O)NOCCO)cc21,222%,–
CN(C)c1ccc(Nc2nc(N)n(C(=O)c3c(F)cccc3F)n2)cc1,–,1340 nM (active)
O=C(Nc1cccnc1)N1CCC(Cc2cccc(Oc3ccc(C(F)(F)F)cn3)c2)CC1,-15.2%,–
CNC(=O)c1ccc(C)c(-n2c(C)cc(OCc3ccc(F)cc3F)c(Br)c2=O)c1,6.19%,–
O=C(O)CCc1ccc(NCc2cccc(Oc3ccccc3)c2)cc1,–,1680 nM (active)
COc1cc(Oc2ccnc3cc(OC)c(OC)cc23)ccc1NC(=O)NC(C)c1nccs1 (stereo not given),58.5%,–
COc1cc(Nc2ncc3c(n2)-c2ccc(Cl)cc2C(c2c(F)cccc2OC)=NC3)ccc1C(=O)O,–,inactive
Clc1ccc(Nc2nnc(Cc3ccncc3)c3ccccc23)cc1,14.4%,–
COc1ccccc1[C@H](c1cccc2ccccc12)[C@@](C)(C#N)C(=O)N1CCC(c2cccc(C(F)(F)F)c2)CC1,4.86%,–
Cc1cc(Nc2nc(N[C@@H](C)c3ncc(F)cn3)ncc2Cl)n[nH]1,-5.42%,–
CS(=O)(=O)c1ccc(C(=O)Nc2ccc(Cl)c(-c3ccccn3)c2)c(Cl)c1,231%,–
COc1cc2nccc(Oc3ccc(NC(=O)NC4CC4)c(Cl)c3)c2cc1C(N)=O,47.8%,–
COc1cc2c(cc1OC)CN(CCc1ccc(NC(=O)c3cccc4c(=O)c5cccc(OC)c5[nH]c34)cc1)CC2,-22.5%,–
COc1cccc2cc(-c3nc(C4CCC(C(=O)O)CC4)n4ncnc(N)c34)[nH]c12 (stereo not given),–,26700 nM (active)
CN(C)C(=O)c1ccc(S(=O)(=O)c2ccc(NC(=O)[C@@](C)(O)C(F)(F)F)c(Cl)c2)cc1,141%,–
COc1cc(F)c(F)c(Nc2ccc(I)cc2F)c1NS(=O)(=O)C1(C[C@H](O)CO)CC1,272%,–
O=c1[nH]c(-c2ccc(C(F)(F)F)cc2)nc2c1CSCC2,5.97%,–
CC[C@H](Nc1ncnc2nc[nH]c12)c1nc2cccc(F)c2c(=O)n1-c1ccccc1,52.7% [at 11.5 µM],–
C#Cc1cccc(Nc2ncnc3cc(OCCOC)c(OCCOC)cc23)c1,99.6%,–
